The full data set covers some 8,800 targets. This sample favours those with a hit. About 0.5% of all pairs of compound and target were hits.
Key:
Test in all cases: log2 fold change, soluble protein after heating vs DMSO (PISA); higher = thermal stabilisation; K562 lysate, 10 uM; active = over 0.2 and 3.5 SD of the protein, either way, in both replicates (recomputed)
vemurafenib = compound: CCCS(=O)(=O)Nc1ccc(F)c(C(=O)c2c[nH]c3ncc(-c4ccc(Cl)cc4)cc23)c1F [vemurafenib]
Procedure, shortened: (§1)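 Dounce homogenisation of K562 pellets in PBS pH 7.4 with 1 mM MgCl2 produced a crude extract, used at 1 mg/mL protein. Exposure to 10 μM compound lasted 30 min, and aliquots were then heated for 3 min across 48°C-58°C, pooled and brought to 0.5% NP-40 at 4°C. The supernatant after 21,000xg for 90 min was quantified by TMTpro 16plex LC-MS/MS with channel sums equalised. Duplicate values are given as log-two fold change in thermal stability relative to solvent controls.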

[1] = compound: CCCS(=O)(=O)Nc1ccc(F)c(C(=O)c2c[nH]c3ncc(Cl)cc23)c1F
Procedure, shortened: as §1

barasertib = compound: CCN(CCCOc1ccc2c(Nc3cc(CC(=O)Nc4cccc(F)c4)[nH]n3)ncnc2c1)CCOP(=O)(O)O [barasertib]
Procedure, shortened: as §1

[2] = compound: CC[C@@H]1C(=O)N(C)c2cnc(Nc3ccc(C(=O)NC4CCN(C)CC4)cc3OC)nc2N1C1CCCC1
Procedure, shortened: as §1

volasertib = compound: CC[C@@H]1C(=O)N(C)c2cnc(Nc3ccc(C(=O)N[C@H]4CC[C@H](N5CCN(CC6CC6)CC5)CC4)cc3OC)nc2N1C(C)C [volasertib]
Procedure, shortened: as §1

[3] = compound: CCn1c(C(=O)N(C2CC2)C2CC2)cc2c3c(ncn3C)c(Nc3cc(C)n(C)n3)nc21
Procedure, shortened: as §1

[4] = compound: CCn1cc(-c2ccnc3[nH]c(-c4cccc(CN(C)C)c4)cc23)c(-c2ccc(NC(=O)N(C)C)cc2)n1
Procedure, shortened: as §1

[5] = compound: CN1CCC(CNc2ccc3ncc(-c4cccc(OC(F)(F)F)c4)n3n2)CC1
Procedure, shortened: as §1

saracatinib = compound: CN1CCN(CCOc2cc(OC3CCOCC3)c3c(Nc4c(Cl)ccc5c4OCO5)ncnc3c2)CC1 [saracatinib]
Procedure, shortened: as §1

sotrastaurin = compound: CN1CCN(c2nc(C3=C(c4c[nH]c5ccccc45)C(=O)NC3=O)c3ccccc3n2)CC1 [sotrastaurin]
Procedure, shortened: as §1

alvocidib = compound: CN1CC[C@H](c2c(O)cc(O)c3c(=O)cc(-c4ccccc4Cl)oc23)[C@H](O)C1 [alvocidib]
Procedure, shortened: as §1

Tubastatin A = compound: CN1CCc2c(c3ccccc3n2Cc2ccc(C(=O)NO)cc2)C1 [Tubastatin A]
Procedure, shortened: as §1

[6] = compound: CNC(=O)C1=CC=CC=C1NC2=NC(=NC=C2Cl)NC3=C(C=C(C=C3)N4CCOCC4)OC
Procedure, shortened: as §1

defactinib = compound: CNC(=O)c1ccc(Nc2ncc(C(F)(F)F)c(NCc3nccnc3N(C)S(C)(=O)=O)n2)cc1 [defactinib]
Procedure, shortened: as §1

[7] = compound: CNc1nc(-c2ccc3c(N)n[nH]c3c2)cc(N2C[C@@H](C(=O)NC3CCCCC3)CC[C@H]2C)n1
Procedure, shortened: as §1

encorafenib = compound: COC(=O)N[C@@H](C)CNc1nccc(-c2cn(C(C)C)nc2-c2cc(Cl)cc(NS(C)(=O)=O)c2F)n1 [encorafenib]
Procedure, shortened: as §1

[8] = compound: COC(=O)[C@H](CCSC)NC(=O)C1=C(C=C(C=C1)NC[C@H](CS)N)C2=CC=CC=C2
Procedure, shortened: as §1

alisertib = compound: COc1cc(Nc2ncc3c(n2)-c2ccc(Cl)cc2C(c2c(F)cccc2OC)=NC3)ccc1C(=O)O [alisertib]
Procedure, shortened: as §1

[9] = compound: COc1cc2nc(-c3cc(F)ccc3O)nc(N[C@@H]3CNC[C@H]3C(C)(C)O)c2cc1OC
Procedure, shortened: as §1

gefitinib = compound: COc1cc2ncnc(Nc3ccc(F)c(Cl)c3)c2cc1OCCCN1CCOCC1 [gefitinib]
Procedure, shortened: as §1

Chain of UniProt O00258 (O00258 whole entry, looked up): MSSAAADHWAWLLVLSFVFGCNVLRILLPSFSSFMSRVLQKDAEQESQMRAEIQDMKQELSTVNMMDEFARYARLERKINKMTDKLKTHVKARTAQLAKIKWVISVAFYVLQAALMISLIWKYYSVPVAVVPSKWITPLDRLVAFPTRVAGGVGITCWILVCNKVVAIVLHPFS
Chain of UniProt Q99986 (Q99986 whole entry, looked up): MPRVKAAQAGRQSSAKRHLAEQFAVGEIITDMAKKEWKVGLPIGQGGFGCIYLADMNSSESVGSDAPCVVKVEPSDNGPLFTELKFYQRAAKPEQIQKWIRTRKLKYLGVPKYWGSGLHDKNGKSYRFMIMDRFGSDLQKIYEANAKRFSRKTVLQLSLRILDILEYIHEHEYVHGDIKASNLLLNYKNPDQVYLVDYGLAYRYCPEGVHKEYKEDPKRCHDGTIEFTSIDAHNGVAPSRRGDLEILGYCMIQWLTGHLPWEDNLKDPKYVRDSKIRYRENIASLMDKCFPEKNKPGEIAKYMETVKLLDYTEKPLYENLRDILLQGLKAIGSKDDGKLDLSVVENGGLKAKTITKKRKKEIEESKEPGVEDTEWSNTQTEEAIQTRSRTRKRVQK
Chain of UniProt A8MPS7 (A8MPS7 whole entry, looked up): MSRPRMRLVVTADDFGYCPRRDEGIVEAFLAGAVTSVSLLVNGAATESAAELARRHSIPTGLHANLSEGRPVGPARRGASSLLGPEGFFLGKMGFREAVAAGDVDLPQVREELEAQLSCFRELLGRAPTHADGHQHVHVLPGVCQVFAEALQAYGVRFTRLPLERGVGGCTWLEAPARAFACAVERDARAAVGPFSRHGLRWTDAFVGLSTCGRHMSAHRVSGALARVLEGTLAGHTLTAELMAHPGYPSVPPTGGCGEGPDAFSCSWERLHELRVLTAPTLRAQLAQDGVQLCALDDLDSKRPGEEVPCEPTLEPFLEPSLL
Chain of UniProt Q96S55 (Q96S55 whole entry, looked up): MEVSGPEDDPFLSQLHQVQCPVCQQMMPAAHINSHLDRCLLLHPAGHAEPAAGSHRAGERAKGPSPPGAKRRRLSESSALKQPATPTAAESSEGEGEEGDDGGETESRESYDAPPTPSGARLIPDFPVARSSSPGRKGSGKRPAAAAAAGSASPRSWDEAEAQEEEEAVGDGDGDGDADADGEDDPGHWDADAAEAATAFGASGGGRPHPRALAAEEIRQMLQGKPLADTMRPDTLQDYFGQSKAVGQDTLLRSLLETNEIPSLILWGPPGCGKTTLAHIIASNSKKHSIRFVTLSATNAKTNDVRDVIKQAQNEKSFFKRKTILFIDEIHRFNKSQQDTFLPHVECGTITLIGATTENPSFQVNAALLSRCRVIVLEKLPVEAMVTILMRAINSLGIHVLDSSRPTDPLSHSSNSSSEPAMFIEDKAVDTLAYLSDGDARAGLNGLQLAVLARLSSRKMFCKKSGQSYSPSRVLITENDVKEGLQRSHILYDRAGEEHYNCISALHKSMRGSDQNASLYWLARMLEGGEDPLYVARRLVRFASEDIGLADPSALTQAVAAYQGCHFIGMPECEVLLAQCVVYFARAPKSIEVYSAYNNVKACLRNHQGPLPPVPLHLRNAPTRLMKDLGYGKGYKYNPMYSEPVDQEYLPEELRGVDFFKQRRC
Chain of UniProt Q7Z739 (Q7Z739 whole entry, looked up): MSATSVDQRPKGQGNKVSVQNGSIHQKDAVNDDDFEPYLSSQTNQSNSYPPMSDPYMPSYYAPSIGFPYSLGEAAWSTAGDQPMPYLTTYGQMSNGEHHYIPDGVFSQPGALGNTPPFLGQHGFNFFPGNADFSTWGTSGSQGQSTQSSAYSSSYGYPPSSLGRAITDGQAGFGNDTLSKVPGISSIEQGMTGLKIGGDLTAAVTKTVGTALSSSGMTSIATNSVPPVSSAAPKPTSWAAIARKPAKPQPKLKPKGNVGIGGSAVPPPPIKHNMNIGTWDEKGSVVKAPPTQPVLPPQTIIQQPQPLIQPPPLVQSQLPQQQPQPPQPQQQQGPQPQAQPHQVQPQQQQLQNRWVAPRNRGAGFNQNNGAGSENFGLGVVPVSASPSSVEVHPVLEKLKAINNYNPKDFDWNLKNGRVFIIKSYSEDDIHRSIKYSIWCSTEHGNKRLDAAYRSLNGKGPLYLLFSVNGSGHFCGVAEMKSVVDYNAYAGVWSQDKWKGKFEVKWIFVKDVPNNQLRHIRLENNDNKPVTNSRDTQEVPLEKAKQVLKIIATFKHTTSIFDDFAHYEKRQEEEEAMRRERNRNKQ
Chain of UniProt Q5T200 (Q5T200 whole entry, looked up): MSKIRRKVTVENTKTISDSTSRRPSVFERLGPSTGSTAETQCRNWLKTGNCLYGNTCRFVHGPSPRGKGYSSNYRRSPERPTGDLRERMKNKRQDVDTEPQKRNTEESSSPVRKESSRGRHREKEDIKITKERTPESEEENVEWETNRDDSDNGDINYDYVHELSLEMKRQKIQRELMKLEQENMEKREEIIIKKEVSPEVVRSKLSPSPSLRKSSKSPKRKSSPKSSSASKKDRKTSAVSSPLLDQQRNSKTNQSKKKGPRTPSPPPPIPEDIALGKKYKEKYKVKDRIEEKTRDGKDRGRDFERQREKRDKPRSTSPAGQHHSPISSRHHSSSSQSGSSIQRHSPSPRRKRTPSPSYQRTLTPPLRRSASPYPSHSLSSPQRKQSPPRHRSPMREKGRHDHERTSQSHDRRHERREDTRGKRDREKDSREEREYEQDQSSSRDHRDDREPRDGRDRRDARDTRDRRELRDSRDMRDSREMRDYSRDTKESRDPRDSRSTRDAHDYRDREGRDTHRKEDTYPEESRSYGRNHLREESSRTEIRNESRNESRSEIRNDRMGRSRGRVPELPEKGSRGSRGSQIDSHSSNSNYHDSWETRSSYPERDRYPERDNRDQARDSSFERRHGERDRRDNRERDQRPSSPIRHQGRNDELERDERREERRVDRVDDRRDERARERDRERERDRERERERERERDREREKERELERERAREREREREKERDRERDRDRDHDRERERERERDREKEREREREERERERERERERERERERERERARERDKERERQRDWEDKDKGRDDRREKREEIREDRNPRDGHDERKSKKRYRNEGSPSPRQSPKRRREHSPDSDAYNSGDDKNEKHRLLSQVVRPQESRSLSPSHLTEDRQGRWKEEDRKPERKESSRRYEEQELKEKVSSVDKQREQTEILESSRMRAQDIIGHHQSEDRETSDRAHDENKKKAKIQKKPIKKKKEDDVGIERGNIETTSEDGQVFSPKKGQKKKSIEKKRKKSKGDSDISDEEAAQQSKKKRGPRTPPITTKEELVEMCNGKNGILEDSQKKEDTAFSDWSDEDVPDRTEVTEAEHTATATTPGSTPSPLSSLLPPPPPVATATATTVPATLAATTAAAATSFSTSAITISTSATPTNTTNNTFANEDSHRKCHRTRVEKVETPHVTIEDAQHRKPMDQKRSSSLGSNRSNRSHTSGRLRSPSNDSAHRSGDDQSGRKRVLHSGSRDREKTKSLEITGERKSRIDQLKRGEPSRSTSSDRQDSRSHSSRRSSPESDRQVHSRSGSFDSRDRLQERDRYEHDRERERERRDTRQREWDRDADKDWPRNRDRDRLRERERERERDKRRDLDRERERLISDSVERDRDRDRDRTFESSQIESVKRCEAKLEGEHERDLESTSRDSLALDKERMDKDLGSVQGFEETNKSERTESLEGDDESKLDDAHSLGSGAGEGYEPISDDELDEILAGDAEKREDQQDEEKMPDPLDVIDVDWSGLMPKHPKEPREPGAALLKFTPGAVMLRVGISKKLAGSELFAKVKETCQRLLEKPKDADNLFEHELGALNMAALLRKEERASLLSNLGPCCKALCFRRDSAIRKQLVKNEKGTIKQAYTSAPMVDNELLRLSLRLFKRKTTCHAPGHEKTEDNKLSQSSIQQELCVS
Chain of UniProt Q96K21 (Q96K21 whole entry, looked up): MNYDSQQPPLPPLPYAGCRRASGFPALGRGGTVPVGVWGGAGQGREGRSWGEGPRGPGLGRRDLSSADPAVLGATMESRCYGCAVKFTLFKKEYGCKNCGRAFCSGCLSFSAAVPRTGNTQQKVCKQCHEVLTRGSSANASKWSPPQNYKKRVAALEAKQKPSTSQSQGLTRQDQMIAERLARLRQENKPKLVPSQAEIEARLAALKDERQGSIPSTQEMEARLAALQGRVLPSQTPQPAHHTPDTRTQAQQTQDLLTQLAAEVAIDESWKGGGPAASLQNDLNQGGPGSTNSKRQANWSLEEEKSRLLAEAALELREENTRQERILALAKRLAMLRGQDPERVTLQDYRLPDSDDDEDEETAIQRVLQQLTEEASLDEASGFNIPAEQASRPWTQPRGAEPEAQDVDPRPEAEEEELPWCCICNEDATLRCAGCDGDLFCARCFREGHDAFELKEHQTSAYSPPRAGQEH

| Target | log2 fold change (vemurafenib) | log2 fold change [1] | log2 fold change (barasertib) | log2 fold change [2] | log2 fold change (volasertib) | log2 fold change [3] | log2 fold change [4] | log2 fold change [5] | log2 fold change (saracatinib) | log2 fold change (sotrastaurin) | log2 fold change (alvocidib) | log2 fold change (Tubastatin A) | log2 fold change [6] | log2 fold change (defactinib) | log2 fold change [7] | log2 fold change (encorafenib) | log2 fold change [8] | log2 fold change (alisertib) | log2 fold change [9] | log2 fold change (gefitinib) |
| --- | --- | --- | --- | --- | --- | --- | --- | --- | --- | --- | --- | --- | --- | --- | --- | --- | --- | --- | --- | --- |
| WRN (UniProt Q14191) | -0.032 (inactive) | -0.065 (inactive) | 0.026 (inactive) | -0.032 (inactive) | 0.007 (inactive) | 0.053 (inactive) | -0.052 (inactive) | 0.022 (inactive) | 0.008 (inactive) | 0.031 (inactive) | -0.029 (inactive) | -0.071 (inactive) | -0.007 (inactive) | 0.023 (inactive) | -0.025 (inactive) | 0.016 (inactive) | -0.013 (inactive) | -0.037 (inactive) | 0 (inactive) | 0.047 (inactive) |
| YDJC (UniProt A8MPS7) | -0.022 (inactive) | 0.006 (inactive) | 0.017 (inactive) | 0.01 (inactive) | -0.038 (inactive) | -0.063 (inactive) | 0.012 (inactive) | 0.055 (inactive) | 0.024 (inactive) | 0.008 (inactive) | -0.039 (inactive) | 0.052 (inactive) | 0.014 (inactive) | -0.026 (inactive) | 0.014 (inactive) | -0.025 (inactive) | -0.036 (inactive) | 0.035 (inactive) | 0.007 (inactive) | -0.02 (inactive) |
| WRB (UniProt O00258) | 0.086 (inactive) | 0.077 (inactive) | 0.098 (inactive) | -0.011 (inactive) | 0.015 (inactive) | -0.148 (inactive) | -0.176 (inactive) | 0.068 (inactive) | -0.147 (inactive) | 0.013 (inactive) | -0.022 (inactive) | 0.114 (inactive) | 0.029 (inactive) | -0.003 (inactive) | 0.044 (inactive) | -0.067 (inactive) | 0.027 (inactive) | -0.028 (inactive) | 0.022 (inactive) | 0.061 (inactive) |
| VPS41 (UniProt P49754) | -0.018 (inactive) | -0.016 (inactive) | 0.085 (inactive) | 0.005 (inactive) | -0.078 (inactive) | 0.06 (inactive) | 0.074 (inactive) | -0.054 (inactive) | 0.002 (inactive) | 0.058 (inactive) | 0.068 (inactive) | -0.128 (inactive) | 0.03 (inactive) | 0.006 (inactive) | -0.055 (inactive) | 0.019 (inactive) | -0.072 (inactive) | -0.043 (inactive) | 0.006 (inactive) | -0.004 (inactive) |
| WRNIP1 (UniProt Q96S55) | 0.036 (inactive) | 0.042 (inactive) | 0.064 (inactive) | -0.114 (inactive) | -0.128 (inactive) | 0.014 (inactive) | -0.026 (inactive) | 0.03 (inactive) | -0.006 (inactive) | 0.042 (inactive) | 0.005 (inactive) | -0.229 (inactive) | 0.01 (inactive) | 0.01 (inactive) | -0.044 (inactive) | 0.024 (inactive) | 0.222 (active) | -0.022 (inactive) | -0.014 (inactive) | 0.033 (inactive) |
| USP48 isoform 8 (UniProt Q86UV5) | -0.002 (inactive) | 0.036 (inactive) | 0.002 (inactive) | -0.013 (inactive) | -0.043 (inactive) | 0.007 (inactive) | -0.011 (inactive) | -0.032 (inactive) | -0.004 (inactive) | 0.031 (inactive) | 0.006 (inactive) | -0.119 (inactive) | 0.019 (inactive) | -0.012 (inactive) | 0.011 (inactive) | -0.003 (inactive) | 0.14 (inactive) | -0.016 (inactive) | 0.003 (inactive) | -0.018 (inactive) |
| VPS18 (UniProt Q9P253) | 0.037 (inactive) | 0.014 (inactive) | 0 (inactive) | 0 (inactive) | -0.083 (inactive) | 0.046 (inactive) | -0.048 (inactive) | -0.04 (inactive) | -0.012 (inactive) | 0.02 (inactive) | -0.016 (inactive) | -0.106 (inactive) | 0.011 (inactive) | -0.057 (inactive) | -0.008 (inactive) | 0.019 (inactive) | -0.125 (inactive) | 0.005 (inactive) | -0.006 (inactive) | 0.006 (inactive) |
| ZFYVE19 (UniProt Q96K21) | 0 (inactive) | 0.02 (inactive) | 0.016 (inactive) | 0.077 (inactive) | 0.023 (inactive) | 0.006 (inactive) | -0.232 (active) | 0.126 (inactive) | -0.027 (inactive) | 0.013 (inactive) | -0.141 (inactive) | 0.026 (inactive) | -0.037 (inactive) | -0.002 (inactive) | 0.008 (inactive) | -0.001 (inactive) | -0.04 (inactive) | 0.008 (inactive) | 0 (inactive) | 0.019 (inactive) |
| ZMYM1 (UniProt Q5SVZ6) | 0.011 (inactive) | -0.017 (inactive) | 0.05 (inactive) | -0.033 (inactive) | -0.124 (inactive) | 0.017 (inactive) | -0.272 (active) | 0.127 (inactive) | 0.013 (inactive) | 0.05 (inactive) | -0.162 (inactive) | -0.098 (inactive) | 0.071 (inactive) | -0.035 (inactive) | 0.067 (inactive) | 0.063 (inactive) | -0.038 (inactive) | -0.008 (inactive) | 0.03 (inactive) | 0.009 (inactive) |
| ZHX1 (UniProt Q9UKY1) | -0.058 (inactive) | 0.057 (inactive) | 0.059 (inactive) | 0.144 (inactive) | -0.079 (inactive) | -0.056 (inactive) | -0.603 (active) | 0.526 (active) | 0.011 (inactive) | 0.029 (inactive) | -0.231 (inactive) | -0.194 (inactive) | 0 (inactive) | 0.034 (inactive) | 0.251 (inactive) | 0.041 (inactive) | 0.044 (inactive) | 0.013 (inactive) | 0.042 (inactive) | 0.012 (inactive) |
| WDR62 isoform 4 (UniProt O43379) | 0.004 (inactive) | 0.065 (inactive) | 0.031 (inactive) | -0.063 (inactive) | 0 (inactive) | 0.003 (inactive) | -0.009 (inactive) | -0.044 (inactive) | 0.04 (inactive) | 0.031 (inactive) | 0.018 (inactive) | -0.132 (inactive) | 0.012 (inactive) | -0.007 (inactive) | 0.048 (inactive) | 0.054 (inactive) | -0.01 (inactive) | 0.005 (inactive) | 0.052 (inactive) | 0.013 (inactive) |
| ZC3H13 (UniProt Q5T200) | -0.027 (inactive) | -0.037 (inactive) | -0.045 (inactive) | 0.036 (inactive) | -0.013 (inactive) | -0.031 (inactive) | 0.033 (inactive) | 0 (inactive) | -0.046 (inactive) | 0.222 (inactive) | -0.063 (inactive) | 0.063 (inactive) | -0.073 (inactive) | 0.088 (inactive) | -0.028 (inactive) | -0.069 (inactive) | 0.021 (inactive) | -0.362 (active) | 0.016 (inactive) | -0.077 (inactive) |
| VRK1 (UniProt Q99986) | 0.024 (inactive) | 0.024 (inactive) | -0.002 (inactive) | -0.051 (inactive) | -0.03 (inactive) | 0 (inactive) | -0.041 (inactive) | 0.031 (inactive) | 0.002 (inactive) | 0.178 (inactive) | 0.385 (active) | -0.096 (inactive) | 0.008 (inactive) | -0.067 (inactive) | 0.017 (inactive) | -0.027 (inactive) | 0.047 (inactive) | -0.004 (inactive) | -0.007 (inactive) | -0.026 (inactive) |
| USP8 (UniProt P40818) | 0 (inactive) | 0.015 (inactive) | 0.001 (inactive) | -0.008 (inactive) | -0.05 (inactive) | 0.033 (inactive) | -0.002 (inactive) | -0.063 (inactive) | -0.006 (inactive) | -0.021 (inactive) | 0.023 (inactive) | -0.018 (inactive) | 0.014 (inactive) | 0.02 (inactive) | 0.005 (inactive) | 0.004 (inactive) | 0.102 (inactive) | -0.011 (inactive) | 0.002 (inactive) | 0.015 (inactive) |
| YTHDF3 (UniProt Q7Z739) | -0.019 (inactive) | 0.002 (inactive) | 0.119 (inactive) | 0.058 (inactive) | -0.071 (inactive) | 0.168 (inactive) | -0.041 (inactive) | 0.01 (inactive) | 0.076 (inactive) | -0.083 (inactive) | 0.03 (inactive) | -0.108 (inactive) | -0.071 (inactive) | -0.05 (inactive) | -0.112 (inactive) | 0.097 (inactive) | 0.024 (inactive) | 0.043 (inactive) | 0.009 (inactive) | 0.013 (inactive) |

Source: the supplement of paper PMC10849652
